Data from PubChem BioAssay (NCI).
Compounds without any hit were thinned out: in the full panel of roughly 79,000, 15% have a hit. A number with no mark means an inactive call. Active and inactive are the calls of the source. Rule as the data show it: active = growth inhibition above about 70%; inactive = the rest.

Test: NCI Yeast Anticancer Drug Screen. Data for the rad50 strain (AID 155);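 also: 0% = growth of vehicle-only cultures of the same strain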
Conditions: S. cerevisiae rad50 strain growth inhibition; at 50.0 µM; stronger effect = higher value
In short: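 Yeast carrying a defined DNA repair defect were exposed to test compounds, and growth was compared with vehicle-treated controls to give percent inhibition.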

For `C[CH2][Sn]([CH2]C)([S]c1nc(O)cc(=O)[nH]1)[S]c1nc(O)cc(=O)[nH]1`, which growth inhibition is on record?
The growth inhibition was 32.5%.

With `CCCC(=O)[O-].N.N.N.N.N.[Co+3].[O-][Cl+3]([O-])([O-])[O-]` as the molecule, how does the growth inhibition read?
Its growth inhibition is -23.8%.

Which growth inhibition does the source give for `COc1ccc(C)cc1C(=O)C[n+]1ccc2ccccc2c1` here?
Its growth inhibition is -10.4%.

For `CC(C)[C@]12O[C@H]1[C@@H]1O[C@]13[C@]1(O[C@H]1C[C@H]1C4=C(C(=O)OC4)[C@@H](O)C[C@@]13C)[C@@H]2O`, which growth inhibition is on record?
The growth inhibition was -8.4%.

Which growth inhibition does the source give for `COc1cc(C=C2C(=O)NC(=S)NC2=O)cc(OC)c1OC` here?
Its growth inhibition is 5.05%.

With `CCC(C)OC(=O)Nc1cccc(OC(=O)NC)c1` (stereo not drawn) as the molecule, how does the growth inhibition read?
The growth inhibition was 4.75%.

Which growth inhibition does the source give for `COC1=CC=C2[C@@H]3Cc4ccc(OC)c5c4[C@]2(CCN3CCCl)C1O5` (stereo partly drawn) here?
Its growth inhibition is 27%.

For `CCC(=O)c1ccc(N)cc1`, which growth inhibition is on record?
Its growth inhibition is 7.95%.

With `CC(C)(C)C1=C(Br)C(Br)(C(C)(C)C)OP1(=O)c1ccccc1` (stereo not drawn) as the molecule, how does the growth inhibition read?
Its growth inhibition is 7.9%.

For `[C-]#[O+].[C-]#[O+].[C-]#[O+].[C-]#[O+].[Cr].c1ccc([PH+](CC[PH+](c2ccccc2)c2ccccc2)c2ccccc2)cc1`, which growth inhibition is on record?
The growth inhibition was 11.7%.

With `CCOC(OCC)/C(=C\N(C)C)N=C(C#N)C#N` as the molecule, how does the growth inhibition read?
Its growth inhibition is 0.95%.

For `BrCC[N+]12CC[N+](CCBr)(CC1)C2` (tested in a mixture with another compound), which growth inhibition is on record?
The growth inhibition was 63.1%.

Which growth inhibition does the source give for `c1cc2[se][se]c3c4cccc5[se][se]c(c(c1)c23)c54` here?
Its growth inhibition is 1.05%.

Which growth inhibition does the source give for `CCCC(C)SP(=S)(SC(C)CCC)SC(C)CCC` (stereo not drawn) here?
The growth inhibition was 4.1%.

With `CC(C)OP(=O)(NC(=S)c1ccccc1)OC(C)C` as the molecule, how does the growth inhibition read?
Its growth inhibition is 19.1%.

For `ClC1OC(Cl)(Cl)C(Cl)(Cl)OC1(Cl)Cl` (stereo not drawn), which growth inhibition is on record?
The growth inhibition was 7.7%.

With `CC(=O)Nc1nn[nH]n1` as the molecule, how does the growth inhibition read?
The growth inhibition was 21.9%.

Which growth inhibition does the source give for `COC(=O)c1ccccc1NC(C)=O` here?
Its growth inhibition is -13.8%.

For `CC1=C(\C=C/C(C)=C/C=C/C(C)=C/C=C/C=C(C)\C=C\C=C(C)/C=C/C2=C(C)CCCC2(C)C)C(C)(C)CCC1`, which growth inhibition is on record?
Its growth inhibition is 28.8%.

Which growth inhibition does the source give for `Nc1ccc(Cl)cc1.Nc1ccc(Cl)cc1.Nc1ccc(Cl)cc1.O=C([O-])C(=O)[O-].O=C([O-])C(=O)[O-].[H+].[Ru+5]` here?
The growth inhibition was 18.4%.

Which growth inhibition does the source give for `N#C[CH2][Sn]([c]1ccccc1)([c]1ccccc1)[c]1ccccc1` here?
Its growth inhibition is 98.8% (active).

For `CCNC(=O)Oc1c(Cl)cc(S(=O)(=O)F)cc1Cl`, which growth inhibition is on record?
Its growth inhibition is 43.6%.

With `c1ccc(-c2csc3[nH]c4ccccc4[n+]23)cc1` as the molecule, how does the growth inhibition read?
The growth inhibition was 19.4%.

With `Cc1ccc(P(=S)(c2ccccc2)c2ccccc2)c2ccccc12` as the molecule, how does the growth inhibition read?
Its growth inhibition is 9.9%.

Which growth inhibition does the source give for `C=CC[As+](c1cccc2ccccc12)(c1cccc2ccccc12)c1cccc2ccccc12` here?
Its growth inhibition is -61.5%.

For `C1C2CC3C1C1CN3C21` (stereo not drawn), which growth inhibition is on record?
Its growth inhibition is 16.9%.

Which growth inhibition does the source give for `O=C(O)c1ccc(CI)cc1` here?
The growth inhibition was -9.6%.

For `C/C=C/C(=O)[O-].N.N.N.N.N.[Co+3].[O-][Cl+3]([O-])([O-])[O-]`, which growth inhibition is on record?
The growth inhibition was -10.4%.

For `Cc1nnc(NC2=NCCO2)s1`, which growth inhibition is on record?
Its growth inhibition is -4.2%.

For `Cc1ccc(C(=O)Nc2ccc(CP(=O)(O)O)cc2)cc1NC(=O)c1cccc(NC(=O)Nc2cccc(C(=O)Nc3cc(C(=O)Nc4ccc(CP(=O)(O)O)cc4)ccc3C)c2)c1`, which growth inhibition is on record?
Its growth inhibition is -0.5%.

Which growth inhibition does the source give for `CC(=O)OC(C)(C)/C=C/C(=O)[C@](C)(O)[C@H]1[C@H](O)C[C@@]2(C)[C@@H]3CC=C4[C@@H](C[C@H](O)C(=O)C4(C)C)[C@]3(CO)C(=O)C[C@]12C` here?
The growth inhibition was 21.1%.

Which growth inhibition does the source give for `O=C(CCCN1CCC2(CC1)C(=O)NCN2c1ccccc1)c1ccccc1` here?
Its growth inhibition is -17.6%.

With `CN(C1CCCC1)C1CCCC1` as the molecule, how does the growth inhibition read?
Its growth inhibition is -27.1%.

Which growth inhibition does the source give for `CCOc1ccc(/C=C/c2cc(OC)c(OC)c(OC)c2)cc1` here?
The growth inhibition was -27.9%.

Which growth inhibition does the source give for `CCCOP(=O)(OCCC)C(=O)Nc1ccc(Br)cc1` here?
Its growth inhibition is -25.7%.

For `COC(=O)C1c2cc(OC)c(OC)cc2C(=O)N2CCc3cc4c(cc3C12)OCO4` (stereo not drawn), which growth inhibition is on record?
The growth inhibition was 15.8%.

Which growth inhibition does the source give for `COc1ccc(CC(C)NO)cc1` (stereo not drawn) here?
The growth inhibition was -16.2%.

With `S=P(NCc1cccc(CNP(=S)(N2CC2)N2CC2)c1)(N1CC1)N1CC1` as the molecule, how does the growth inhibition read?
Its growth inhibition is 24.4%.

With `CNP(=S)(Oc1cc(Cl)c(Cl)cc1Cl)N1CCN(c2ccc(Cl)cc2)CC1` (stereo not drawn) as the molecule, how does the growth inhibition read?
Its growth inhibition is -0.5%.

Test: NCI Yeast Anticancer Drug Screen. Data for the mec2-1 strain (AID 157)
Conditions: S. cerevisiae mec2-1 strain, at 50.0 µM, stronger effect = higher value
In short: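 Using mec2-1 yeast: add compound, measure growth, express inhibition versus vehicle-treated cultures.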

With `C[CH2][Sn]([CH2]C)([S]c1nc(O)cc(=O)[nH]1)[S]c1nc(O)cc(=O)[nH]1` as the molecule, how does the growth inhibition read?
The growth inhibition was 41.9%.

For `CCCC(=O)[O-].N.N.N.N.N.[Co+3].[O-][Cl+3]([O-])([O-])[O-]`, which growth inhibition is on record?
The growth inhibition was -2.3%.

Which growth inhibition does the source give for `COc1ccc(C)cc1C(=O)C[n+]1ccc2ccccc2c1` here?
Its growth inhibition is -0.8%.

With `CC(C)[C@]12O[C@H]1[C@@H]1O[C@]13[C@]1(O[C@H]1C[C@H]1C4=C(C(=O)OC4)[C@@H](O)C[C@@]13C)[C@@H]2O` as the molecule, how does the growth inhibition read?
Its growth inhibition is -18.4%.

With `COc1cc(C=C2C(=O)NC(=S)NC2=O)cc(OC)c1OC` as the molecule, how does the growth inhibition read?
Its growth inhibition is -15.9%.

With `CCC(C)OC(=O)Nc1cccc(OC(=O)NC)c1` (stereo not drawn) as the molecule, how does the growth inhibition read?
Its growth inhibition is -22.6%.

For `COC1=CC=C2[C@@H]3Cc4ccc(OC)c5c4[C@]2(CCN3CCCl)C1O5` (stereo partly drawn), which growth inhibition is on record?
Its growth inhibition is -5.35%.

Which growth inhibition does the source give for `CCC(=O)c1ccc(N)cc1` here?
Its growth inhibition is 4.45%.

With `CC(C)(C)C1=C(Br)C(Br)(C(C)(C)C)OP1(=O)c1ccccc1` (stereo not drawn) as the molecule, how does the growth inhibition read?
Its growth inhibition is 8.55%.

Which growth inhibition does the source give for `[C-]#[O+].[C-]#[O+].[C-]#[O+].[C-]#[O+].[Cr].c1ccc([PH+](CC[PH+](c2ccccc2)c2ccccc2)c2ccccc2)cc1` here?
The growth inhibition was 4.85%.

Which growth inhibition does the source give for `CCOC(OCC)/C(=C\N(C)C)N=C(C#N)C#N` here?
Its growth inhibition is -2.4%.

Which growth inhibition does the source give for `BrCC[N+]12CC[N+](CCBr)(CC1)C2` (tested in a mixture with another compound) here?
Its growth inhibition is 49.5%.

Which growth inhibition does the source give for `c1cc2[se][se]c3c4cccc5[se][se]c(c(c1)c23)c54` here?
The growth inhibition was -8.7%.

Which growth inhibition does the source give for `CCCC(C)SP(=S)(SC(C)CCC)SC(C)CCC` (stereo not drawn) here?
The growth inhibition was -11.3%.

For `CC(C)OP(=O)(NC(=S)c1ccccc1)OC(C)C`, which growth inhibition is on record?
Its growth inhibition is 21%.

With `ClC1OC(Cl)(Cl)C(Cl)(Cl)OC1(Cl)Cl` (stereo not drawn) as the molecule, how does the growth inhibition read?
Its growth inhibition is 3.75%.

Which growth inhibition does the source give for `CC(=O)Nc1nn[nH]n1` here?
Its growth inhibition is 14.4%.

For `COC(=O)c1ccccc1NC(C)=O`, which growth inhibition is on record?
The growth inhibition was -9.25%.

Which growth inhibition does the source give for `CC1=C(\C=C/C(C)=C/C=C/C(C)=C/C=C/C=C(C)\C=C\C=C(C)/C=C/C2=C(C)CCCC2(C)C)C(C)(C)CCC1` here?
Its growth inhibition is 9.35%.

With `Nc1ccc(Cl)cc1.Nc1ccc(Cl)cc1.Nc1ccc(Cl)cc1.O=C([O-])C(=O)[O-].O=C([O-])C(=O)[O-].[H+].[Ru+5]` as the molecule, how does the growth inhibition read?
The growth inhibition was 20.7%.

Which growth inhibition does the source give for `N#C[CH2][Sn]([c]1ccccc1)([c]1ccccc1)[c]1ccccc1` here?
Its growth inhibition is 98.8% (active).

With `CCNC(=O)Oc1c(Cl)cc(S(=O)(=O)F)cc1Cl` as the molecule, how does the growth inhibition read?
Its growth inhibition is 22.8%.

For `c1ccc(-c2csc3[nH]c4ccccc4[n+]23)cc1`, which growth inhibition is on record?
Its growth inhibition is 5.6%.

With `Cc1ccc(P(=S)(c2ccccc2)c2ccccc2)c2ccccc12` as the molecule, how does the growth inhibition read?
The growth inhibition was 0.45%.

Which growth inhibition does the source give for `C=CC[As+](c1cccc2ccccc12)(c1cccc2ccccc12)c1cccc2ccccc12` here?
Its growth inhibition is -14.1%.

For `C1C2CC3C1C1CN3C21` (stereo not drawn), which growth inhibition is on record?
The growth inhibition was 2.65%.

For `O=C(O)c1ccc(CI)cc1`, which growth inhibition is on record?
Its growth inhibition is -11.9%.

Which growth inhibition does the source give for `C/C=C/C(=O)[O-].N.N.N.N.N.[Co+3].[O-][Cl+3]([O-])([O-])[O-]` here?
Its growth inhibition is -5.85%.

With `Cc1nnc(NC2=NCCO2)s1` as the molecule, how does the growth inhibition read?
The growth inhibition was -5.5%.

For `Cc1ccc(C(=O)Nc2ccc(CP(=O)(O)O)cc2)cc1NC(=O)c1cccc(NC(=O)Nc2cccc(C(=O)Nc3cc(C(=O)Nc4ccc(CP(=O)(O)O)cc4)ccc3C)c2)c1`, which growth inhibition is on record?
The growth inhibition was 0.95%.

For `CC(=O)OC(C)(C)/C=C/C(=O)[C@](C)(O)[C@H]1[C@H](O)C[C@@]2(C)[C@@H]3CC=C4[C@@H](C[C@H](O)C(=O)C4(C)C)[C@]3(CO)C(=O)C[C@]12C`, which growth inhibition is on record?
The growth inhibition was -12.9%.

Which growth inhibition does the source give for `O=C(CCCN1CCC2(CC1)C(=O)NCN2c1ccccc1)c1ccccc1` here?
The growth inhibition was -2.65%.

For `CN(C1CCCC1)C1CCCC1`, which growth inhibition is on record?
The growth inhibition was -25.9%.

Which growth inhibition does the source give for `CCOc1ccc(/C=C/c2cc(OC)c(OC)c(OC)c2)cc1` here?
Its growth inhibition is -21.7%.

With `CCCOP(=O)(OCCC)C(=O)Nc1ccc(Br)cc1` as the molecule, how does the growth inhibition read?
Its growth inhibition is 2.95%.

With `COC(=O)C1c2cc(OC)c(OC)cc2C(=O)N2CCc3cc4c(cc3C12)OCO4` (stereo not drawn) as the molecule, how does the growth inhibition read?
The growth inhibition was -14.8%.

With `COc1ccc(CC(C)NO)cc1` (stereo not drawn) as the molecule, how does the growth inhibition read?
The growth inhibition was 8.8%.

With `S=P(NCc1cccc(CNP(=S)(N2CC2)N2CC2)c1)(N1CC1)N1CC1` as the molecule, how does the growth inhibition read?
Its growth inhibition is -0.2%.

With `CNP(=S)(Oc1cc(Cl)c(Cl)cc1Cl)N1CCN(c2ccc(Cl)cc2)CC1` (stereo not drawn) as the molecule, how does the growth inhibition read?
Its growth inhibition is 2%.
